# Data from the supplement of paper PMC9694430.
# What was measured:
# Test in all cases: thermal shift delta Tm vs DMSO control; higher = stronger stabilization (binding)
# Settings in all cases: 12.5 µM; protein concentration 2 µM
# LOC_OS01G01410-cb001 = system: LOC_OS01G01410-cb001
# Procedure, shortened: (§1)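 Thermal shift values come from differential scanning fluorimetry on purified rice kinase domains made in E. coli, with melting temperatures obtained from Boltzmann fits. Samples of 19.5 μl held 2 μM kinase, 100 mM potassium phosphate pH 7.5, 150 mM NaCl, 10% glycerol, 5 × SYPRO Orange and compound in DMSO, and were heated from 25°C to 95°C at 0.05°C/s. Each shift is a triplicate mean relative to the DMSO-only protein sample.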
# LOC_OS01G02750-cb003 = system: LOC_OS01G02750-cb003
# Procedure, shortened: as §1
# LOC_OS01G10900-cb004 = system: LOC_OS01G10900-cb004
# Procedure, shortened: as §1
# LOC_OS01G13800-cb001 = system: LOC_OS01G13800-cb001
# Procedure, shortened: as §1
# LOC_OS01G14860-cb001 = system: LOC_OS01G14860-cb001
# Procedure, shortened: as §1
# LOC_OS01G21960-cb002 = system: LOC_OS01G21960-cb002
# Procedure, shortened: as §1
# LOC_OS01G39600-cb002 = system: LOC_OS01G39600-cb002
# Procedure, shortened: as §1
# LOC_OS01G48390-cb002 = system: LOC_OS01G48390-cb002
# Procedure, shortened: as §1
# LOC_OS01G51400-cb002 = system: LOC_OS01G51400-cb002
# Procedure, shortened: as §1
# LOC_OS01G52050-cb004 = system: T1, LOC_OS01G52050-cb004
# T1 sequence (whole entry): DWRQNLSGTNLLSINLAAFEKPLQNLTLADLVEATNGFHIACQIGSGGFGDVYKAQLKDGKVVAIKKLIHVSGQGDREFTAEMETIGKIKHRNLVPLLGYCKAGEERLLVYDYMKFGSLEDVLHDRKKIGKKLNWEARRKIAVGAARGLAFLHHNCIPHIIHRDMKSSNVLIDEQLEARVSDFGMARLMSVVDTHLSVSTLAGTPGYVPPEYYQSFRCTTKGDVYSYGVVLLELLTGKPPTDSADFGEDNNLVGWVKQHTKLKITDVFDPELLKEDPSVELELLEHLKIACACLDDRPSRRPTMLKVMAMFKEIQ
# Procedure, shortened: as §1
# LOC_OS01G57100-cb003 = system: LOC_OS01G57100-cb003
# Procedure, shortened: as §1
# LOC_OS01G60330-cb001 = system: LOC_OS01G60330-cb001
# Procedure, shortened: as §1
# LOC_OS01G60700-cb002 = system: LOC_OS01G60700-cb002
# Procedure, shortened: as §1
# LOC_OS01G63280-cb003 = system: LOC_OS01G63280-cb003
# Procedure, shortened: as §1
# LOC_OS01G67340-cb003 = system: LOC_OS01G67340-cb003
# Procedure, shortened: as §1
# LOC_OS01G70970-cb002 = system: LOC_OS01G70970-cb002
# Procedure, shortened: as §1
# LOC_OS02G07810-cb001 = system: LOC_OS02G07810-cb001
# Procedure, shortened: as §1
# LOC_OS02G08530-cb003 = system: LOC_OS02G08530-cb003
# Procedure, shortened: as §1
# LOC_OS02G14120-cb001 = system: LOC_OS02G14120-cb001
# Procedure, shortened: as §1
# LOC_OS02G17970-cb001 = system: LOC_OS02G17970-cb001
# Procedure, shortened: as §1
# 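Further: purified Escherichia coli-expressed rice kinase domain construct.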
SMILES,thermal shift delta Tm (LOC_OS01G01410-cb001) [°C],thermal shift delta Tm (LOC_OS01G02750-cb003) [°C],thermal shift delta Tm (LOC_OS01G10900-cb004) [°C],thermal shift delta Tm (LOC_OS01G13800-cb001) [°C],thermal shift delta Tm (LOC_OS01G14860-cb001) [°C],thermal shift delta Tm (LOC_OS01G21960-cb002) [°C],thermal shift delta Tm (LOC_OS01G39600-cb002) [°C],thermal shift delta Tm (LOC_OS01G48390-cb002) [°C],thermal shift delta Tm (LOC_OS01G51400-cb002) [°C],thermal shift delta Tm (LOC_OS01G52050-cb004) [°C],thermal shift delta Tm (LOC_OS01G57100-cb003) [°C],thermal shift delta Tm (LOC_OS01G60330-cb001) [°C],thermal shift delta Tm (LOC_OS01G60700-cb002) [°C],thermal shift delta Tm (LOC_OS01G63280-cb003) [°C],thermal shift delta Tm (LOC_OS01G67340-cb003) [°C],thermal shift delta Tm (LOC_OS01G70970-cb002) [°C],thermal shift delta Tm (LOC_OS02G07810-cb001) [°C],thermal shift delta Tm (LOC_OS02G08530-cb003) [°C],thermal shift delta Tm (LOC_OS02G14120-cb001) [°C],thermal shift delta Tm (LOC_OS02G17970-cb001) [°C]
CN1c2ccccc2C(=O)Nc2cnc(Nc3ccc(N4CCC(O)CC4)cc3)nc21,0.94,1.24,3,-0.58,0.36,0.64,0.1,0.29,0.1,0.63,0.2,1.06,0.97,2.56,1.01,2.61,0.39,0.74,11.1,0.53
CN1CCN(c2ccc(C(=O)Nc3n[nH]c4ccc(Cc5cc(F)cc(F)c5)cc34)c(NC3CCOCC3)c2)CC1 [Entrectinib (RXDX-101)],2.21,2.9,4.99,-0.49,0.18,1.51,3.51,5.48,0.15,0.2,0.09,4.04,0.42,-0.06,0.57,1.01,0.27,3.95,5.28,0.09
CNC(=O)c1ccccc1Sc1ccc2c(/C=C/c3ccccn3)n[nH]c2c1 [Axitinib],2,0.59,0.25,-0.18,0.29,0.14,1.08,0.12,0.04,0.17,0.01,1.21,1.17,0.65,-0.05,0.68,0.49,0.53,3.54,-0.24
CNC(=O)c1ccc(C)c(-n2c(C)cc(OCc3ccc(F)cc3F)c(Br)c2=O)c1,-0.05,0.1,0.26,0.31,-0.06,0.34,-0.13,0.65,0.44,0.41,2.4,0.78,1.45,0.3,-0.29,0.12,1.25,0.96,0.27,0.83
CS(=O)(=O)N1CCc2c(-c3cnc(N)nc3)nc(N3CCOCC3)nc21,0.53,3.27,-0.12,0.32,0.7,0.72,-0.17,0.96,0.18,0.32,1.64,1.56,0.95,0.4,1.13,0.73,1.06,1.51,1.15,0.81
Cc1cc(Nc2nc(N[C@@H](C)c3ccc(F)cc3)c(C#N)cc2F)n[nH]1,4.59,1.83,0.46,-0.07,5.09,1.28,4.3,5.61,0.07,0.63,0.56,7.34,0.15,0.61,-0.08,1.7,0.48,1.49,7.95,0.2
